Source: the antibiotic and cytotoxicity screens of Wong et al. (2023)
Among all 39,000 compounds or so, about 1,500 (3.8%) were called active. This is one part of a sample in which actives are shown more often than they occur.

The molecules below were run on HSkMC (human skeletal muscle cells) (assay: cytotoxicity call (relative viability < 0.9)). Settings: 10 µM.

| SMILES | cytotoxicity call |
| --- | --- |
| C[C@@H]1CN([C@@H](C)CO)C(=O)Cc2cc(NC(=O)Nc3ccc(C(F)(F)F)cc3)ccc2O[C@H]1CN(C)Cc1ccccc1 | inactive |
| CC1(C)[C@@H](OC(=O)CCC(=O)O)CC[C@]2(C)[C@H]3C(=O)C=C4[C@@H]5C[C@@](C)(C(=O)O)CC[C@]5(C)CC[C@@]4(C)[C@]3(C)CC[C@@H]12 | inactive |
| O=C(C[C@H]1C[C@H]2c3cc(NS(=O)(=O)c4ccc(F)cc4)ccc3O[C@H]2[C@@H](CO)O1)NCc1ccccc1F | inactive |
| C[C@@H]1CN([C@H](C)CO)C(=O)c2cc(NC(=O)Nc3cccc4ccccc34)ccc2O[C@@H](C)CCCCO[C@H]1CN(C)Cc1ccc2c(c1)OCO2 | inactive |
| COC(=O)[C@@H](Cc1ccc(-n2cc(-c3ccc(C(=O)NO)s3)nn2)cc1)N1CC2=C[C@H](C3CC3)n3c(=O)n(C)c(=O)n3[C@@H]2[C@H]1[C@H](O)Cc1ccccc1 | inactive |
| C[C@H](CO)N1C[C@H](C)[C@@H](CN(C)C(=O)c2ccccc2)OCCCC[C@H](C)Oc2ccc(NC(=O)Nc3ccccc3)cc2C1=O | inactive |
| COc1ccc(NC(=O)N(C)C[C@H]2OCCCC[C@@H](C)Oc3ccc(NS(=O)(=O)c4ccc(F)cc4)cc3C(=O)N([C@@H](C)CO)C[C@H]2C)cc1 | inactive |
| Oc1cccc2ccccc12 | active |
| C=CCC[C@H](Cc1ccc(F)cc1)C(=O)OC[C@H](Cc1c[nH]c2ccccc12)NC(=O)[C@@H](CC=C)CC(=O)N[C@@H](CO)Cc1ccccc1 | active |
| C[C@H](CO)N1C[C@H](C)[C@@H](CN(C)Cc2ccc(Cl)c(Cl)c2)Oc2ccc(NS(=O)(=O)c3ccc(Cl)cc3)cc2CC1=O | inactive |
| C[C@@H]1CN([C@H](C)CO)C(=O)c2cccc(NC(=O)Nc3ccccc3)c2O[C@@H]1CN(C)S(C)(=O)=O | inactive |
| C[C@H](CO)N1C[C@H](C)[C@H](CN(C)Cc2ccc(-c3ccccc3)cc2)Oc2ccc(NC(=O)Nc3ccc(F)cc3)cc2C1=O | inactive |
| COc1ccc(S(=O)(=O)Nc2ccc3c(c2)C(=O)N([C@H](C)CO)C[C@@H](C)[C@H](CN(C)Cc2ccc(Cl)c(Cl)c2)OCCCC[C@H](C)O3)cc1 | active |
| Cc1ccc(S(=O)(=O)Nc2ccc3c(c2)C(=O)N([C@H](C)CO)C[C@@H](C)[C@@H](CN(C)Cc2ccc(Cl)c(Cl)c2)OCCCC[C@H](C)O3)cc1 | inactive |
| COC1=C2C[C@@H](C)C[C@H](OC)[C@H](O)[C@@H](C)/C=C(\C)[C@H](OC(N)=O)[C@@H](OC)/C=C\C=C(/C)C(=O)NC(=CC1=O)C2=O | inactive |
| COc1ccc(-c2cnc3c(c2)C(=O)N([C@H](C)CO)C[C@H](C)[C@H](CN(C)C(=O)Cc2ccncc2)O3)cc1 | inactive |
| COCCCNC(=O)[C@@]1(Cc2ccccc2I)c2ccccc2C(=O)N(C2CCCCC2)[C@H]1c1ccc(CO)cc1 | inactive |
| COc1ccc(-c2cn(CCNC(=O)[C@H](Cc3ccccc3)NS(=O)(=O)c3ccc(C)cc3)nn2)cc1OC | inactive |
| O=c1ccoc2cc(O)c([C@H]3O[C@H](CO)[C@@H](O)[C@H](O)[C@@H]3O)c(O)c12 | inactive |
| C[C@H]1CN([C@@H](C)CO)C(=O)c2cccc(NC(=O)Nc3ccc(F)cc3)c2O[C@@H]1CN(C)Cc1ccc(-c2ccccc2)cc1 | inactive |
| C[C@H](CO)N1C[C@H](C)[C@@H](CN(C)C(=O)Nc2ccc(F)cc2)OCCCC[C@H](C)Oc2ccc(NS(=O)(=O)c3ccc(F)cc3)cc2C1=O | inactive |
| COc1ccc2c3c([nH]c2c1)[C@@H](CO)N(C[C@]13CCN(CC1)CC1CCCC1)C(=O)Nc1cccc(c1)F | inactive |

| SMILES | cytotoxicity call |
| --- | --- |
| C[C@H]1CN([C@@H](C)CO)C(=O)c2cccc(NC(=O)c3ccc(-c4nccs4)cc3)c2O[C@@H]1CN(C)Cc1ccc(Cl)c(Cl)c1 | active |
| COc1ccc(NC(=O)Nc2ccc3c(c2)C(=O)N([C@H](C)CO)C[C@H](C)[C@H](CN(C)C(=O)Nc2ccc(C(F)(F)F)cc2)OCCCC[C@H](C)O3)cc1 | inactive |
| C[C@@H]1CCCCO[C@H](CN(C)S(C)(=O)=O)[C@@H](C)CN([C@@H](C)CO)C(=O)c2cc(NS(=O)(=O)c3ccccc3)ccc2O1 | inactive |
| C[C@@H]1CN([C@@H](C)CO)S(=O)(=O)c2ccc(Br)cc2O[C@H]1CN(C)C(=O)c1ccncc1 | inactive |
| CC(C)NC(=O)N(C)C[C@@H]1Oc2ccc(NC(=O)NC3CCCCC3)cc2C(=O)N([C@H](C)CO)C[C@@H]1C | inactive |
| C[C@H]1CCCCO[C@H](CN(C)C(=O)Nc2ccc(C(F)(F)F)cc2)[C@@H](C)CN([C@@H](C)CO)C(=O)c2cc(NS(=O)(=O)c3ccc(F)cc3)ccc2O1 | active |
| C[C@@H]1CN([C@@H](C)CO)C(=O)c2cccc(NS(=O)(=O)c3ccc(Cl)cc3)c2O[C@H]1CN(C)C(=O)Nc1ccc(C(F)(F)F)cc1 | inactive |
| COc1ccc2c3c([nH]c2c1)[C@@H](CO)N(C[C@]13CCN(CC1)Cc1ccccc1OC)C(=O)Nc1ccc(cc1)F | inactive |
| C[C@@H]1CN([C@H](C)CO)C(=O)Cc2cc(NS(=O)(=O)c3cn(C)cn3)ccc2O[C@H]1CN(C)CC1CC1 | inactive |
| C[C@H](CO)N1C[C@H](C)[C@H](CN(C)Cc2ccc(Oc3ccccc3)cc2)Oc2ccc(NC(=O)Cc3cn(C)c4ccccc34)cc2CC1=O | inactive |
| NCC[C@@H]1CC[C@@H](NC(=O)c2ccccc2F)[C@@H](CO)O1 | inactive |
| C[C@H](CO)N1C[C@H](C)[C@H](CN(C)Cc2ccc(Cl)c(Cl)c2)Oc2c(NC(=O)Nc3ccc(F)cc3)cccc2C1=O | inactive |
| COc1ccc(S(=O)(=O)Nc2ccc3c(c2)C(=O)N([C@@H](C)CO)C[C@H](C)[C@H](CN(C)Cc2ccc(Cl)c(Cl)c2)OCCCC[C@@H](C)O3)cc1 | active |
| COc1ccc(NC(=O)Nc2ccc3c(c2)C(=O)N([C@@H](C)CO)C[C@H](C)[C@@H](CN(C)Cc2ccc(-c4ccccc4)cc2)O3)cc1 | active |
| O=C(C[C@@H]1C=C[C@H](NC(=O)Nc2ccc3c(c2)OCO3)[C@H](CO)O1)NCCCN1CCOCC1 | inactive |
| C=CCC[C@@H](Cc1ccc(F)cc1)C(=O)OC[C@H](Cc1c[nH]c2ccccc12)NC(=O)[C@@H](CC=C)CC(=O)N[C@H](CO)Cc1ccccc1 | inactive |
| C[C@@H]1CCCCO[C@H](CN(C)Cc2ccc(C(F)(F)F)cc2)[C@@H](C)CN([C@@H](C)CO)C(=O)c2cc(NS(=O)(=O)c3ccc(Cl)cc3)ccc2O1 | active |
| C[C@@H]1CN([C@H](C)CO)C(=O)c2cc(NS(=O)(=O)c3ccccc3)ccc2O[C@@H](C)CCCCO[C@@H]1CN(C)Cc1ccccc1 | inactive |
| COc1ccc(NC(=O)N(C)C[C@@H]2OCCCC[C@H](C)Oc3ccc(NC(=O)NC4CCCCC4)cc3C(=O)N([C@H](C)CO)C[C@@H]2C)cc1 | inactive |
| C[C@H](CO)N1C[C@H](C)[C@H](CN(C)C(=O)Cc2ccccn2)Oc2cc(-c3cccc(C(=O)N(C)C)c3)ccc2S1(=O)=O | inactive |
| COc1ccc2c3c([nH]c2c1)[C@H](CO)N(C[C@]13CCN(CC1)CC1CCCCC1)C(=O)Nc1c(noc1C)C | inactive |
| O=C(NO)c1cn(-c2cccc(C(=O)N3CCC4(CC3)C(=O)NCN4c3ccccc3)c2)nn1 | active |

| SMILES | cytotoxicity call |
| --- | --- |
| O=C(N[C@H]1CC[C@@H](CC(=O)N2CCOCC2)O[C@@H]1CO)c1ccc2c(c1)OCO2 | inactive |
| C[C@@H]1CN([C@@H](C)CO)C(=O)Cc2cc(NC(=O)Nc3ccc(C(F)(F)F)cc3)ccc2O[C@@H]1CN(C)C(=O)Nc1ccc(C(F)(F)F)cc1 | active |
| C[C@@H]1CN([C@@H](C)CO)C(=O)Cc2cc(NS(=O)(=O)c3cccs3)ccc2O[C@@H]1CN(C)S(=O)(=O)c1cccs1 | inactive |
| COCC(=O)N1CC[C@]2(CC1)CN([C@@H](CO)c1c2c2ccc(cc2n1C)OC)C(=O)CN1CCOCC1 | inactive |
| COCC#Cc1cnc2c(c1)C(=O)N([C@@H](C)CO)C[C@@H](C)[C@@H](CN(C)S(=O)(=O)c1ccccc1)O2 | inactive |
| C[C@H](CO)N1C[C@H](C)[C@@H](CN(C)Cc2ccc(-c3ccccc3)cc2)Oc2ccc(NS(=O)(=O)c3cccs3)cc2CC1=O | inactive |
| C[C@H]1CN([C@@H](C)CO)C(=O)c2cccc(NC(=O)c3nc4ccccc4s3)c2O[C@H]1CN(C)S(=O)(=O)c1cn(C)cn1 | active |
| C[C@H](CO)N1C[C@H](C)[C@H](CN(C)Cc2ccc(-c3ccccc3)cc2)Oc2ccc(NC(=O)Cc3cn(C)c4ccccc34)cc2C1=O | active |
| CCOC(=O)/C=C/C(=O)N1CCC=CC1=O | active |
| C[C@H]1CN([C@@H](C)CO)C(=O)Cc2cc(NC(=O)C3CCCCC3)ccc2O[C@@H]1CN(C)Cc1ccc(-c2ccccc2)cc1 | inactive |
| CC(C)[Si]1(C(C)C)OCc2cc(-c3ccc(-c4ccc(Cl)c(Cl)c4)o3)nc(CCc3ccccc3)c21 | inactive |
| C[C@H](CO)N1C[C@H](C)[C@H](CN(C)C(=O)Nc2ccc3c(c2)OCO3)Oc2c(NC(=O)Nc3ccc(C(F)(F)F)cc3)cccc2C1=O | inactive |
| CC1CCC2(OC1)OC1CC3C4CCC5CC(O)CCC5(C)C4CC(=O)C3(C)C1C2C (centres undefined) | inactive |
| CO[C@H](CN(C)S(=O)(=O)c1cccc(Cl)c1)[C@H](C)CN([C@H](C)CO)S(=O)(=O)c1ccc(Cl)cc1 | inactive |
| C[C@H](CO)N1C[C@H](C)[C@@H](CN(C)Cc2ccc(Cl)c(Cl)c2)Oc2ccc(NC(=O)CCC(F)(F)F)cc2CC1=O | inactive |
| C[C@@H]1CCCCO[C@H](CN(C)C(=O)c2ccncc2)[C@H](C)CN([C@@H](C)CO)C(=O)c2cc(NC(=O)C3CCCCC3)ccc2O1 | inactive |
| C[C@@H]1CN([C@@H](C)CO)C(=O)Cc2cc(NS(=O)(=O)c3cccs3)ccc2O[C@@H]1CN(C)Cc1ccc(Cl)c(Cl)c1 | inactive |
| C[C@@H]1CN([C@H](C)CO)C(=O)c2cccc(NC(=O)C3CCOCC3)c2O[C@@H]1CN(C)C(=O)NC1CCCCC1 | inactive |
| Cc1noc(C)c1S(=O)(=O)Nc1ccc2c(c1)CC(=O)N([C@H](C)CO)C[C@@H](C)[C@H](CN(C)S(=O)(=O)c1cccs1)O2 | inactive |
| COc1ccc(CN(C)C[C@@H]2Oc3c(NC(=O)Nc4ccc(C(F)(F)F)cc4)cccc3C(=O)N([C@@H](C)CO)C[C@H]2C)cc1 | active |
